Measured values as given in PubChem BioAssay (NCI).
Where “and” joins values, the source holds several entries; their conditions need not be identical. Equal values may be shown once. About 79,000 compounds went through this panel and 15% of them were active in at least one assay; those are over-represented in the sample as a whole. Unmarked numbers belong to inactive results. Calls of active or inactive are those of the source. Cut-off read from the data, not from the text of the source: active = growth inhibition above about 70%; inactive = the rest.

Key:
[1] = NCI Yeast Anticancer Drug Screen. Data for the rad50 strain (AID 155);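 note: 0% = growth of vehicle-only cultures of the same strain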; conditions: S. cerevisiae rad50 strain growth inhibition, hits give high values
Outline: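 Genetically altered yeast (DNA repair pathway); compound treatment; growth inhibition vs vehicle ctrl.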

[2] = NCI Yeast Anticancer Drug Screen. Data for the mec2-1 strain (AID 157); conditions: S. cerevisiae mec2-1 strain, hits give high values
Outline: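 Test agents were screened against the mec2-1 yeast strain, with defined DNA repair or cell cycle alteration. Growth was scored as inhibition against vehicle-only controls.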

[3] = NCI Yeast Anticancer Drug Screen. Data for the sgs1 mgt1 strain (AID 161);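 note: 0% = growth of cultures given vehicle only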; conditions: S. cerevisiae sgs1 mgt1 strain, hits give high values
Outline: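 Mutant yeast exposed to compound; growth scored against vehicle-only wells.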

[4] = NCI Yeast Anticancer Drug Screen. Data for the cln2 rad14 strain (AID 165);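 note: 0% = growth equal to vehicle treated cultures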; conditions: S. cerevisiae cln2 rad14 strain, hits give high values
Outline: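 Growth of compound-exposed yeast (cln2 rad14 genotype) measured and expressed as inhibition relative to vehicle.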

[5] = NCI Yeast Anticancer Drug Screen. Data for the bub3 strain (AID 167); conditions: S. cerevisiae bub3 mutant strain, hits give high values
Outline: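 Yeast carrying a defined mutation is treated with each compound, and growth is compared with that of vehicle-exposed cells to give inhibition.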

[6] = NCI Yeast Anticancer Drug Screen. Data for the mlh1 rad18 strain (AID 175); conditions: S. cerevisiae mlh1 rad18 strain growth inhibition, hits give high values
Outline: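 In this whole-cell yeast screen, a strain with altered DNA damage repair is challenged with compound, and its growth is measured against matched vehicle-treated controls.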

[7] = at 5.0 µM (retest, dose inferred, filed as 0.5)
[8] = at 50.0 µM (retest, dose inferred, filed as 5.0)

| Compound | growth inhibition [1, 7] | growth inhibition [1, 8] | growth inhibition ([1]; at 50.0 µM) | growth inhibition [2, 7] | growth inhibition [2, 8] | growth inhibition ([2]; at 50.0 µM) | growth inhibition [3, 7] | growth inhibition [3, 8] | growth inhibition ([3]; at 50.0 µM) | growth inhibition [4, 7] | growth inhibition [4, 8] | growth inhibition ([4]; at 50.0 µM) | growth inhibition [5, 7] | growth inhibition [5, 8] | growth inhibition ([5]; at 50.0 µM) | growth inhibition [6, 7] | growth inhibition [6, 8] | growth inhibition ([6]; at 50.0 µM) |
| --- | --- | --- | --- | --- | --- | --- | --- | --- | --- | --- | --- | --- | --- | --- | --- | --- | --- | --- |
| N#CC(C#N)=Cc1cc(Cl)ccc1O | 11% | 79% (active) | 56% and 4.55% | -14% | 44% | 45.5% and 17.9% | 2% | 58% | 46% and 65.7% | 4% | 30% | 40.7% and -4.9% | 31% | 64% | 20.7% and 2.2% | 8% | 71% (active) | 65.8% and 39.8% |
| CC1(C)CCC(C)(C)c2cc(Cl)c(O)cc21 | 4% | 1% | 97.8% (active) | 4% | 2% | 99.2% (active) | 4% | 2% | 52.5% | 5% | 4% | 96.6% (active) | 3% | 9% | 98.8% (active) | -1% | -4% | 97.2% (active) |
| [Cl][Hg][Cl].c1cnccn1 | 39% | 97% (active) | 92.2% (active) | 40% | 98% (active) | 93.8% (active) | 99% (active) | 99% (active) | 94.3% (active) | 80% (active) | 97% (active) | 93.2% (active) | 99% (active) | 99% (active) | 93.2% (active) | 32% | 99% (active) | 93% (active) |
| O=C1[O][Hg][c]2cccc3cccc1c23 | 99% (active) | 99% (active) | 98.3% (active) | 100% (active) | 99% (active) | 99% (active) | 99% (active) | 99% (active) | 98.9% (active) | 89% (active) | 99% (active) | 98.2% (active) | 100% (active) | 58% | 98.2% (active) | 100% (active) | 99% (active) | 97.5% (active) |
